Inconclusive results are not listed. Entries that show only a call come without a potency. Activity calls are given as the source filed them. Unless noted, calls come from the whole dose curve; as a rule, active = well fitted curve in the direction sought with a large enough effect in the repeat runs; inconclusive = weak or mixed curves; inactive = no such curve, though single readings can be large; an effect the other way counts as inactive or inconclusive.
What was measured:
[1] = qHTS assay to identify small molecule that activate the aryl hydrocarbon receptor (AhR) signaling pathway - cell viability counter screen (AID 743086);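 note: HepG2 liver cells carrying the AhR DRE luciferase reporter; series mostly up to about 70 µM; nearly all actives have a fitted effect of over 45% in size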
Method in brief: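 Cytotoxicity counter screen: CellTiter-Fluor signal (30 min, 37 C) in 4000 HepG2 cells/well carrying the DRE-luciferase reporter, following 24 h compound exposure at 37 C.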

[2] = qHTS assay to identify small molecule antagonists of the peroxisome proliferator-activated receptor gamma (PPARg) signaling pathway - cell viability counter screen (AID 743194); conditions: Potency: co-treated with 50 nM rosiglitazone; note: nearly all actives have a fitted effect of over 55% in size
Method in brief: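 Viability was measured as CellTiter-Glo luminescence in GeneBLAzer PPARg UAS-bla HEK293H cells. These cells had been exposed 17 h at 37 C to compounds together with rosiglitazone at 50 nM final, with the beta-lactamase readout taken in the same wells.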

[3] = qHTS assay for small molecule agonists of the antioxidant response element (ARE) signaling pathway (AID 743202; active = well fitted activation curve with a large enough effect in the signal ratio in the repeat runs, not every such curve was filed as active; the % refers to the signal ratio; note: potency is the fitted concentration of half-maximal effect)
Method in brief: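 Beta-lactamase reporter activity, read as fluorescence intensity, reflects ARE/Nrf2 pathway induction in HepG2 cells after 16 h compound exposure at 37 C; substrate loading was 2 h at room temperature.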

[4] = qHTS assay for small molecule agonists of the antioxidant response element (ARE) signaling pathway - cell viability counter screen (AID 743203; calls by dose curve; note: nearly all actives have a fitted effect of over 55% in size)
Method in brief: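 Luminescence read-out (CellTiter-Glo, 30 min at room temperature) measured cell viability in the same wells as the ARE beta-lactamase reporter. HepG2 ARE-bla cells were treated with compounds for 16 hrs at 37C/5% CO2.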

[5] = qHTS assay for small molecule activators of the heat shock response signaling pathway - cell viability counter screen (AID 743209); note: nearly all actives have a fitted effect of over 50% in size
Method in brief: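 HSE-bla HeLa; 1500 cells/well; overnight 37 C, 5% CO2; compound 5 h 37 C; LiveBLAzer B/G substrate 2.5 h RT; CellTiter-Glo 30 min RT; luminescence.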

[6] = qHTS assay for small molecule activators of the heat shock response signaling pathway (AID 743210; active = well fitted activation curve with a large enough effect in the signal ratio in the repeat runs, with a control signal flat, not every such curve was filed as active; the % refers to the signal ratio;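 note: HeLa cells with beta-lactamase reporter driven by heat shock elements; series mostly up to about 63 µM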)
Method in brief: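 Fluorescence from a cleaved B/G FRET substrate (2.5 h, room temp) reports HSE-driven beta-lactamase in HeLa cells treated 5 h at 37 C with DMSO-dissolved compounds.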

[7] = qHTS assay to identify small molecule agonists of the peroxisome proliferator-activated receptor delta (PPARd) signaling pathway - cell viability counter screen (AID 743211); note: nearly all actives have a fitted effect of over 55% in size
Method in brief: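 PPARd-bla HEK293H cells (3000/well) were pre-incubated 5 h at 37 C, then exposed to compound for 17 h at 37 C. After 2 h with LiveBLAzer substrate, CellTiter-Glo was added to the same wells; luminescence read after 30 min at room temperature.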

[8] = qHTS assay to identify small molecule antagonists of the peroxisome proliferator-activated receptor delta (PPARd) signaling pathway - cell viability counter screen (AID 743213); note: nearly all actives have a fitted effect of over 50% in size
Method in brief: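 In this counter screen, HEK293H cells carrying a UAS-beta-lactamase reporter are co-treated with test compounds and 300 nM L165041 (final) for 17 h at 37 C; cell viability is quantified by CellTiter-Glo luminescence.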

[9] = qHTS assay to identify small molecule agonists of the farnesoid-X-receptor (FXR) signaling pathway - cell viability counter screen (AID 743218); note: nearly all actives have a fitted effect of over 45% in size
Method in brief: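 Luminescence from CellTiter-Glo, read after 30 min at RT, reports viability of GeneBLAzer FXR-UAS-bla HEK 293T cells treated 16 h with compounds in the wells used for the beta-lactamase reporter.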

[10] = qHTS assay to identify small molecule antagonists of the farnesoid-X-receptor (FXR) signaling pathway - cell viability counter screen (AID 743221; active = well fitted cell-killing curve with a large enough effect in the repeat runs, not every such curve was filed as active; note: nearly all actives have a fitted effect of over 50% in size)
Method in brief: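 GeneBLAzer FXR-UAS-bla HEK 293T cells, compound plus chenodeoxycholic acid (50 uM final), 16 h at 37 C. CellTiter-Glo added to the same wells after the beta-lactamase read; luminescence read after 30 min at room temperature as viability.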

[11] = molecular target: Vitamin D3 receptor (Homo sapiens) (UniProt P11473); assay: qHTS assay to identify small molecule agonists of the vitamin D receptor (VDR) signaling pathway (AID 743222; calls by dose curve)
Method in brief: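 Beta-lactamase reporter readout (LiveBLAzer B/G FRET, 2 h RT) in VDR-bla cells after 16 h compound treatment at 37C, 5% CO2; cells pre-incubated 4 h before pin transfer of DMSO solutions.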

[12] = molecular target: Vitamin D3 receptor (Homo sapiens) (UniProt P11473); assay: qHTS assay to identify small molecule antagonists of the vitamin D receptor (VDR) signaling pathway (AID 743223; active = well fitted inhibition curve with a large enough effect in the signal ratio in the repeat runs, not every such curve was filed as active; the % refers to the signal ratio)
Method in brief: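 VDR-bla cells were treated with compound plus 3 nM final 1alpha,25-dihydroxyvitamin D3 for 16 h at 37C. Beta-lactamase reporter read by B/G FRET substrate fluorescence after 2 h at room temperature. qHTS format.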

[13] = molecular target: Peroxisome proliferator-activated receptor gamma (Homo sapiens) (UniProt P37231); assay: qHTS assay to identify small molecule antagonists of the peroxisome proliferator-activated receptor gamma (PPARg) signaling pathway (AID 743191; calls by dose curve; note: series mostly up to about 63 µM; nearly all actives have a fitted effect of over 30% in size)
Method in brief: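 Beta-lactamase reporter under UAS control in HEK293H PPARg-bla cells; compound treatment 17 h at 37C. Read-out: fluorescence intensity after 1 h room-temperature incubation with LiveBLAzer B/G FRET substrate.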

[14] = molecular target: Peroxisome proliferator-activated receptor delta (Homo sapiens) (UniProt Q03181); assay: qHTS assay to identify small molecule agonists of the peroxisome proliferator-activated receptor delta (PPARd) signaling pathway (AID 743212; calls by dose curve)
Method in brief: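 Steps: seed PPARd-bla HEK293H cells; incubate 5 h, 37 C, 5% CO2; add compounds in DMSO; incubate, 37 C; add LiveBLAzer B/G FRET substrate; hold 2 h at room temperature; measure fluorescence.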

[15] = molecular target: Peroxisome proliferator-activated receptor delta (Homo sapiens) (UniProt Q03181); assay: qHTS assay to identify small molecule antagonists of the peroxisome proliferator-activated receptor delta (PPARd) signaling pathway (AID 743215; active = well fitted inhibition curve with a large enough effect in the signal ratio in the repeat runs, not every such curve was filed as active; the % refers to the signal ratio;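 note: cells stimulated with agonist L165041 at 300 nM final during compound exposure; series mostly up to about 62 µM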)
Method in brief: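 HEK293H GeneBLAzer PPARd UAS-bla reporter cells; cpd + L165041 300 nM final, 17 h 37 C; LiveBLAzer B/G FRET substrate 2 h RT; fluorescence intensity read-out. Antagonist mode.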

[16] = molecular target: Bile acid receptor (Homo sapiens) (UniProt Q96RI1); assay: qHTS assay to identify small molecule antagonists of the farnesoid-X-receptor (FXR) signaling pathway (AID 743217; active = well fitted inhibition curve with a large enough effect in the signal ratio in the repeat runs, not every such curve was filed as active; the % refers to the signal ratio)
Method in brief: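 Read-out: beta-lactamase FRET fluorescence (LiveBLAzer B/G substrate, 2 h, room temperature) in GeneBLAzer FXR-UAS-bla HEK 293T cells. Compounds were co-dosed with 50 uM chenodeoxycholic acid (final) and incubated 16 h at 37 °C.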

[17] = molecular target: Bile acid receptor (Homo sapiens) (UniProt Q96RI1); assay: qHTS assay to identify small molecule agonists of the farnesoid-X-receptor (FXR) signaling pathway (AID 743220; active = well fitted activation curve with a large enough effect in the signal ratio in the repeat runs, not every such curve was filed as active; the % refers to the signal ratio)
Method in brief: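 FXR-UAS-bla HEK 293T cells carrying a UAS-driven beta-lactamase reporter were plated for 5 h at 37C/5% CO2, then exposed to DMSO-dissolved Tox21 10K compounds for 16 h at 37C. A LiveBLAzer B/G FRET substrate was loaded for 2 h at room temperature before fluorescence reading.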

[18] = molecular target: Aryl hydrocarbon receptor (Homo sapiens) (UniProt P35869); assay: qHTS assay to identify small molecule that activate the aryl hydrocarbon receptor (AhR) signaling pathway (AID 743085);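 note: HG2L7.5c1 human HepG2 liver cells with stably integrated DRE-driven firefly reporter; series mostly up to about 70 µM; nearly all actives have a fitted effect of over 15% in size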
Method in brief: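 HepG2 cells stably carrying a 20-DRE firefly luciferase reporter (HG2L7.5c1) treated with compound for 24 hr at 37C. Luciferase read by ONE-Glo luminescence, with CellTiter-Fluor viability read first.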

[19] = molecular target: Peroxisome proliferator-activated receptor gamma (Homo sapiens) (UniProt P37231); assay: qHTS assay to identify small molecule agonists of the peroxisome proliferator-activated receptor gamma (PPARg) signaling pathway (AID 743094; active = well fitted activation curve with a large enough effect in the signal ratio in the repeat runs, not every such curve was filed as active; the % refers to the signal ratio)
Method in brief: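 HEK293H PPARg-bla cells, 5 h settle at 37C/5% CO2; compound (DMSO) 17 h, 37C; B/G FRET substrate 1 h RT; fluorescence intensity read-out. qHTS format.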

[20] = qHTS assay to identify aromatase inhibitors - cell viability counter screen (AID 743084);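 note: cells stimulated with testosterone during compound exposure; nearly all actives have a fitted effect of over 55% in size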

Sequence of Bile acid receptor (Homo sapiens) (Q96RI1 whole entry, looked up): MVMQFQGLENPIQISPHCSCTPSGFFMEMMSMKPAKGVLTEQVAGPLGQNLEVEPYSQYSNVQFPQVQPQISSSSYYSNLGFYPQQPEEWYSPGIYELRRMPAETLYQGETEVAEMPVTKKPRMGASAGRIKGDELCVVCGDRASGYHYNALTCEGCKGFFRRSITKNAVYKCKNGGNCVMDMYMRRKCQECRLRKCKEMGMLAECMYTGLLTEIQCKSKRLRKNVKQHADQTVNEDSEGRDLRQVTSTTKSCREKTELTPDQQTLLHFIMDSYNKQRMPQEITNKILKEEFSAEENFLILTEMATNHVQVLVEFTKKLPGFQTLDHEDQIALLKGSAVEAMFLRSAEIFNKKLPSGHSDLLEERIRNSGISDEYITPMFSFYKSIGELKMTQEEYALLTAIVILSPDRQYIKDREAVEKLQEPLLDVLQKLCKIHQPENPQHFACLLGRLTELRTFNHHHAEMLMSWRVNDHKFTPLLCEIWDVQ
Sequence of Peroxisome proliferator-activated receptor gamma (Homo sapiens) (P37231 whole entry, looked up): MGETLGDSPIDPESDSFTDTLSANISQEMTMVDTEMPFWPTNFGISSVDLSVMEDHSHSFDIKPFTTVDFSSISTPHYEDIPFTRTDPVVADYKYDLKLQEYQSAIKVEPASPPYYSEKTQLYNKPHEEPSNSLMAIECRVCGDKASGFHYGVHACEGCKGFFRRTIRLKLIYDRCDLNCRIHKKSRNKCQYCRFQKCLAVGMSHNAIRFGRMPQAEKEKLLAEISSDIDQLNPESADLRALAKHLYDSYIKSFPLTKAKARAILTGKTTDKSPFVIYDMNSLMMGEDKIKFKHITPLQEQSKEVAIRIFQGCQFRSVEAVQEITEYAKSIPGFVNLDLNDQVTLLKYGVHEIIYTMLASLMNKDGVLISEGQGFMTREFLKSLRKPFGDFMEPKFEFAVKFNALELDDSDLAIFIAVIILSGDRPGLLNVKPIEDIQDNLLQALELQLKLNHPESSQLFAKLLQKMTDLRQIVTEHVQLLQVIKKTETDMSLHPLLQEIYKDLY
Sequence of Vitamin D3 receptor (Homo sapiens) (P11473 whole entry, looked up): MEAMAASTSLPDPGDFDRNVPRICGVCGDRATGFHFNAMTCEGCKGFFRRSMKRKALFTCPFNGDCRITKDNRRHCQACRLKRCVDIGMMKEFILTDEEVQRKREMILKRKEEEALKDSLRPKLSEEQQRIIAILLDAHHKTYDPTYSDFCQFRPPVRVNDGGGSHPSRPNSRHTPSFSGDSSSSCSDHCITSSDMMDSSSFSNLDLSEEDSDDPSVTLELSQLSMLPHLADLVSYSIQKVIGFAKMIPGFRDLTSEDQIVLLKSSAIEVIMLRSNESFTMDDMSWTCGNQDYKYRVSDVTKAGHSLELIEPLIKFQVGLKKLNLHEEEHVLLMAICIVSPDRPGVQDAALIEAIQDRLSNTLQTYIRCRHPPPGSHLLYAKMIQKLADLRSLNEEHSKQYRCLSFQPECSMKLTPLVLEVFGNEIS
Sequence of Peroxisome proliferator-activated receptor delta (Homo sapiens) (Q03181 whole entry, looked up): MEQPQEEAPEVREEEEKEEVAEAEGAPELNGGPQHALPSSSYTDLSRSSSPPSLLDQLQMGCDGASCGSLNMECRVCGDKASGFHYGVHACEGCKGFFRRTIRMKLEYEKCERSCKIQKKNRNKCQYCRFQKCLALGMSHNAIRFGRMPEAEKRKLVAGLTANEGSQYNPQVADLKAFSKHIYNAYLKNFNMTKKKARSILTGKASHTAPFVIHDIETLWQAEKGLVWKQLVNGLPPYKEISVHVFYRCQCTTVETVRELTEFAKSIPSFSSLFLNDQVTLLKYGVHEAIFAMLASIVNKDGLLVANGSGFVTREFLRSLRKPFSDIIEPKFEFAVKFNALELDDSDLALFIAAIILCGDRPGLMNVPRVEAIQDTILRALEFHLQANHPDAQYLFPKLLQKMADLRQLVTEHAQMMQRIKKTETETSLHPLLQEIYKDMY
Sequence of Aryl hydrocarbon receptor (Homo sapiens) (P35869 whole entry, looked up): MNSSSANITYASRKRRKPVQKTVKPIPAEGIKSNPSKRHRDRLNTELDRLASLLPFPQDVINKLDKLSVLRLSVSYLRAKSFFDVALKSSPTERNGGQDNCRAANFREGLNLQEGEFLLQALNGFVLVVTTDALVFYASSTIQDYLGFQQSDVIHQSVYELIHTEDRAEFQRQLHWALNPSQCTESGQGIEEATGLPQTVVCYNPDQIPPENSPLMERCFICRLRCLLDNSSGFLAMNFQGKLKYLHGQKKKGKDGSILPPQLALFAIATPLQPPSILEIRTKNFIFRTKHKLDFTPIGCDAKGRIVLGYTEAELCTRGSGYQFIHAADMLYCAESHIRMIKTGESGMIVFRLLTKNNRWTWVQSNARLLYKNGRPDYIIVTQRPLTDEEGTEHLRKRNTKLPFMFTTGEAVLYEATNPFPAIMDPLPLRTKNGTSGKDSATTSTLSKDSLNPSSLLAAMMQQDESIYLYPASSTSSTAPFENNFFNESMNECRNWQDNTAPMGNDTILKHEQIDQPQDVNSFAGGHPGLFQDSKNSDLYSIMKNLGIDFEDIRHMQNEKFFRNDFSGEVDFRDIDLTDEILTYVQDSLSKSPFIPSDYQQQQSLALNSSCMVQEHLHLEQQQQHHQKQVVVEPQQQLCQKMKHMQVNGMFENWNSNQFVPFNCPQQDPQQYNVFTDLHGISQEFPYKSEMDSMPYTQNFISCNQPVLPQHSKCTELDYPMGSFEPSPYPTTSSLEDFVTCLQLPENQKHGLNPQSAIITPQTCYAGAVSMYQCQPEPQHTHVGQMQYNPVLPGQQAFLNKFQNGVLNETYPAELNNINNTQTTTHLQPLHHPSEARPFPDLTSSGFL

SMILES	Potency [1]	Potency [2]	Potency [3]	Potency [4]	Potency [5]	Potency [6]	Potency [7]	Potency [8]	Potency [9]	Potency [10]	outcome [11]	outcome [12]	Potency [13]	outcome [14]	Potency [15]	outcome [16]	outcome [17]	Potency [18]	outcome [19]	Potency [20]
O=[N+]([O-])c1cccc(CCl)c1	inactive	inactive	31.3 µM (active)	inactive	inactive	inactive	inactive	inactive	inactive	inactive	inactive	inactive								
CCc1ccc(C2CCNCC2)cc1		inactive	inactive	inactive	inactive	inactive	inactive	inactive	inactive	inactive			inactive	inactive	inactive					
CC(Cc1ccccc1)NCCCCl (configuration not stated)		inactive	inactive	inactive	inactive	inactive	inactive	inactive	inactive	inactive		inactive		inactive	inactive	inactive	inactive			
O=[N+]([O-])CCO	inactive	inactive		inactive	inactive		inactive	inactive	inactive									inactive	inactive	
CCN1CCCC1CNC(=O)C(O)(c1ccccc1)c1ccccc1 (configuration not stated)		inactive		inactive	inactive	inactive	inactive		inactive	inactive	inactive	inactive	inactive			inactive	inactive			
CCOC(=O)COc1ccc(Cl)cc1Cl		inactive	inactive	inactive	inactive	inactive	inactive		inactive	inactive				inactive	inactive					
CC(=O)OCC1=C(C(=O)O)N2C(=O)[C@@H](N)[C@H]2SC1	inactive	inactive	inactive	inactive		inactive	inactive		inactive	inactive	inactive	inactive		inactive	inactive	inactive	inactive			inactive
O=c1[nH]c2ccccc2n1C1CCNCC1		inactive	inactive	inactive	inactive	inactive	inactive	inactive	inactive	inactive		inactive	inactive	inactive	inactive					
C[C@H](CN1CCOCC1)C(C(=O)N1CCCC1)(c1ccccc1)c1ccccc1		inactive	inactive	inactive	inactive	inactive	inactive	inactive	inactive	inactive	inactive			inactive	inactive		inactive		inactive	inactive
CCC(C(N)=O)N1CCCC1=O (configuration not stated)	inactive	inactive	inactive	inactive	inactive	inactive	inactive		inactive	inactive	inactive	inactive		inactive	inactive	inactive	inactive		inactive	inactive
C=C(Cl)CCl		inactive	inactive	inactive	inactive	inactive	inactive		inactive	inactive	inactive	inactive	inactive	inactive	inactive				inactive	inactive
CC(Cc1ccccc1)NCCn1cnc2c1c(=O)n(C)c(=O)n2C (configuration not stated)		inactive	inactive	inactive	inactive	inactive		inactive	inactive	inactive	inactive	inactive	inactive	inactive				inactive	inactive	
CC(C)(N)Cc1ccccc1Cl		inactive			inactive	inactive	inactive	inactive	inactive	inactive		inactive	inactive	inactive	inactive	inactive	inactive			
CCC(C)C(C)(COC(N)=O)COC(N)=O (configuration not stated)		inactive	inactive	inactive	inactive	inactive	inactive		inactive	inactive			inactive							
CN1COCN(Cc2cnc(Cl)s2)/C1=N\[N+](=O)[O-]	inactive	inactive	inactive	inactive	inactive	inactive	inactive		inactive	inactive	inactive	inactive		inactive	inactive	inactive	inactive		inactive	inactive
Clc1nc(Cl)nc(Nc2ccccc2Cl)n1	inactive			inactive	inactive	inactive	inactive	inactive	inactive	inactive	inactive		inactive	inactive					inactive	inactive
ClCCN1CCCC1		inactive		inactive		inactive	inactive	inactive	inactive	inactive	inactive	inactive	inactive	inactive	inactive					

Source: PubChem BioAssay (Tox21)
